Source: PubChem BioAssay AID2013 (Sanford-Burnham Center for Chemical Genomics, 2009)
The whole screen tested about 290,000 compounds, of which about 370 (0.13%) were called active. The full list was thinned out, with actives kept by preference. Entries with a potency or affinity are not part of this list. A number with no mark means an inactive call.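 Rule for the calls: active = spots per cell inhibited over 60%, with over 100 cells counted and total cytoplasm intensity under 500,000; inconclusive = wells with under 100 cells, flagged as likely toxic; inactive = the rest.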

Target: G-protein coupled receptor 55 (Homo sapiens) (UniProt Q9Y2T6)
Sequence (Q9Y2T6 whole entry, looked up): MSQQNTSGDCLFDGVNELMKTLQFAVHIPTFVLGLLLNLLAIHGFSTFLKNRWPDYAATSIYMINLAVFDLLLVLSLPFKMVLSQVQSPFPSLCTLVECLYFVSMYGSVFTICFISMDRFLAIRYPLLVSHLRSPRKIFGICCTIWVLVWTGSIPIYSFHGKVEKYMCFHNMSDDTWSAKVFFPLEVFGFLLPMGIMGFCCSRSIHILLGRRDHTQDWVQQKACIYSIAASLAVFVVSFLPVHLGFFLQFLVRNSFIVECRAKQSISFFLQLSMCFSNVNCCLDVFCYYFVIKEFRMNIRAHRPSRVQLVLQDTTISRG
Experiment: GPR55 antagonists blocking LPI-driven arrestin recruitment, primary screen, imaging, U2OS, beta-arrestin-GFP, LPI agonist (AID 2013);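 note: U2OS cells stably carrying GPR55 and arrestin-GFP stimulated by 5 µM LPI near EC80; imaged beta-arrestin-GFP aggregate spots per cell after agonist stimulation; plate controls were LPI-stimulated DMSO wells for no effect and DMSO wells without LPI for full effect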
Conditions: U2OS GPR55 beta-arrestin-GFP translocation imaging, LPI antagonism; at 10 µM; active compounds read high

First: CC(C(=O)Nc1ccc(S(=O)(=O)N2CCOCC2)cc1)N(c1ccccc1)S(C)(=O)=O (configuration not stated)
Second: CSc1ncc(Cl)c(C(=O)Nc2ccc(S(=O)(=O)N3CCOCC3)cc2)n1
The inhibition of the first is lower: 2.6% for the first, 29.9% for the second.

Compared with `COc1ccccc1CN1CC(C(=O)N(C)CCOc2ccccc2)CCC1=O` (configuration not stated), `COc1ccc(C(=O)NC(Oc2ccccc2)C(Cl)(Cl)Cl)cc1` (configuration not stated) is lower in inhibition: 4.1% for the first, -6.6% for the second.

Compared with `CCc1ccc2oc(C(=O)NC3CCS(=O)(=O)C3)cc(=O)c2c1` (configuration not stated), `O=S1(=O)CCC(NC(=S)SCc2ccccc2Br)C1` (configuration not stated) is higher in inhibition: 0.2% for the first, 8.1% for the second.

First: CCOC(=O)c1cnc2c(c(C)nn2C)c1Oc1cc(Cl)cc(Cl)c1
Second: CCOC(=O)c1cnc2c(c(C)nn2C)c1Oc1ccc(OC)cc1
The inhibition of the first is lower: -4.2% for the first, 24.7% for the second.

Compared with `CCOc1ccc(/C=N/n2c(-c3ccccc3)n[nH]c2=S)cc1`, `O=c1[nH]c2ccccc2nc1-c1ccccc1` is higher in inhibition: -1.8% for the first, 5.1% for the second.

First: O=C(O)CSCC(=O)Nc1ccc(S(=O)(=O)N2CCCCC2)cc1
Second: CCCCNS(=O)(=O)c1cccc(S(=O)(=O)N2CCCC2)c1
The inhibition of the first is lower: 8.7% for the first, 11.2% for the second.

Going from `CC(c1ccc(F)cc1)n1cc(C(=O)NCc2ccccn2)nn1` (configuration not stated) to `N=C1S/C(=C\c2ccccc2F)C(=O)N1c1ccc(F)cc1`, the inhibition rises from -1.6% to 7.1%.

Going from `O=C(CSc1nc2ccccc2[nH]1)N=Nc1c(O)[nH]c2ccccc12` to `CN1/C(=C\C(=O)CSc2cccc[n+]2[O-])C(C)(C)c2ccccc21`, the inhibition rises from -8.4% to 0.8%.

First: CCSc1nnc(-c2cccs2)o1
Second: N/C(Cc1cccs1)=N\OC(=O)COc1ccc(Cl)cc1Cl
The inhibition of the first is lower: -4.1% for the first, -3.5% for the second.

Going from `NC(=O)c1sc2nnc(-c3ccccc3)c(-c3ccccc3)c2c1N` to `CCOC(=O)C1=C(O)C(=O)N(c2ccccc2)C1c1cccc([N+](=O)[O-])c1` (configuration not stated), the inhibition falls from 21.8% to -3.6%.

Going from `O=C(CCn1ccnc1)Nc1cc(Cl)ccc1O` to `CC(C)CC(=O)NNC(=O)c1ccc(Cl)cc1`, the inhibition falls from 4.7% to 4.3%.

Going from `N=C1S/C(=C\c2cccc3ccccc23)C(=O)N1c1ccc(F)cc1` to `CCN=C1S/C(=C\c2cn(C(C)=O)nc2-c2ccccc2)C(=O)N1CC`, the inhibition falls from -1.5% to -15.2%.

First: CC(C)(C)OC(=O)CC12CCCCC1NC(=O)O2 (configuration not stated)
Second: COc1ccc(C(=O)N(CCCO)C(C)C(=O)NC2CCCCC2)cc1OC (configuration not stated)
The inhibition of the first is higher: -7.6% for the first, -11.9% for the second.

Compared with `COc1ccc2[nH]c(=O)c(COC(=O)c3ccco3)cc2c1`, `COc1ccccc1NC(=S)NC(NC(=O)c1ccco1)C(Cl)(Cl)Cl` (configuration not stated) is higher in inhibition: -0.6% for the first, 3.2% for the second.

Going from `CC1Cn2c(nc(=O)c3c2NCN(CCc2ccccc2)C3)S1` (configuration not stated) to `CN(C)CCCN(C(=O)CCc1ccccc1)c1nc2ccc(Br)cc2s1`, the inhibition rises from 3.9% to 44.7%.

Compared with `CC(=O)c1c(C)nc2ccccn12`, `Cc1cc(=O)c(C(=O)O)nn1-c1ccccc1C(F)(F)F` is lower in inhibition: 5.4% for the first, -0.4% for the second.

Going from `CCCSC(=S)NC1CCS(=O)(=O)C1` (configuration not stated) to `CCCn1cc(CN2CCC(n3nccc3NC(=O)c3ccc4c(c3)OCO4)CC2)c(C)n1`, the inhibition rises from 1.1% to 6%.

Compared with `CCOC(=O)C1=C(C)NC(C)=C(C(=O)OC)C1c1cccc([N+](=O)[O-])c1` (configuration not stated), `CC(=O)NC1=NC(=O)/C(=C/c2cc(C)n(-c3cccc(C(=O)O)c3)c2C)S1` is lower in inhibition: 14.8% for the first, -3.4% for the second.

Compared with `CCn1c(SCc2nc3cc(OC)c(OC)cc3c(=O)[nH]2)nnc1-c1ccncc1`, `CCCSc1ncc(Cl)c(C(=O)Nc2ccc(S(=O)(=O)Nc3ncccn3)cc2)n1` is higher in inhibition: -12.8% for the first, 7.3% for the second.

Going from `CCOC(=O)N1CCN(C(=O)CS(=O)Cc2nc(-c3cccc(C)c3)oc2C)CC1` (configuration not stated) to `O=C(c1cccc(C(F)(F)F)c1)N1CCN(S(=O)(=O)c2ccc(Cl)s2)CC1`, the inhibition rises from -4.3% to 9.8%.

Compared with `O=C(NC(NC(=S)Nc1ccccc1C(=O)O)C(Cl)(Cl)Cl)c1ccco1` (configuration not stated), `COCCNC(=O)c1cccc2c1-c1ccccc1C2=O` is lower in inhibition: 15.9% for the first, 4% for the second.

Going from `Cc1ccc(NC(=O)C2C3C=CC4(O3)C2C(=O)N(CCCN2CCCCC2)C4C(=O)NC2CCCCC2)cc1C` (configuration not stated) to `COc1ccc(C(=O)C2CCCN(C(=O)c3noc4c3CCCC4)C2)c(C)c1` (configuration not stated), the inhibition rises from 1.2% to 15.3%.

Going from `COC(CNC(=O)c1coc2nc3ccccc3nc12)OC` to `COCCCNC(=O)c1ccccc1-c1cc(C)no1`, the inhibition falls from -2.8% to -3.6%.

First: CCOC(=O)C(C(=O)OCC)c1cc(Br)c2noc3c2c1C(=O)c1ccccc1-3
Second: CCOC(=O)c1ccc(NC(=O)c2ccc3c(c2)C(=O)N(Cc2cccnc2)C3=O)cc1
The inhibition of the first is higher: -10.2% for the first, -16.9% for the second.

Compared with `CCN(c1cccc(C)c1)S(=O)(=O)c1ccc2c(c1)oc(=O)n2C`, `CCOc1ccc(NC(=O)CN(C)S(=O)(=O)c2ccc3c(c2)CCC(=O)N3)cc1` is lower in inhibition: 1.9% for the first, -0.4% for the second.

First: Cc1ccc(CN2CCN(/N=C/C(Br)=C\c3ccccc3)CC2)cc1
Second: Cc1ccc2nc(N(CCCN(C)C)C(=O)CCc3ccccc3)sc2c1
The inhibition of the first is lower: -12% for the first, 29.6% for the second.

Going from `CN1/C(=C\C(=O)CSc2nncn2C)C(C)(C)c2ccccc21` to `CC(C)(C)c1ccc(O)c(N=Cc2cc3c(cc2[N+](=O)[O-])OCO3)c1`, the inhibition rises from -7.6% to -3.2%.

First: COc1ccc2[nH]cc(C(O)CN3CCC(C(N)=O)CC3)c2c1 (configuration not stated)
Second: COc1ccc([N+](=O)[O-])cc1N(CC(=O)NCCC1=CCCCC1)S(C)(=O)=O
The inhibition of the first is higher: 28.7% for the first, 0.4% for the second.

Compound `CCc1ccc(C(=O)COC(=O)[C@@H](NC(N)=O)[C@@H](C)CC)cc1` has an inhibition of 0.9%.

With `O=S1(=O)CC=C(CSC(=S)NC2CCS(=O)(=O)C2)C1` (configuration not stated) the inhibition was 71.8% (active).
In the case of `COCCCNC(=O)c1ccc2c3c(onc13)-c1ccccc1C2=O`, the inhibition is reported as 84.1% (active).
In the case of `COC(CNC(=O)c1ccc2c3c(onc13)-c1ccccc1C2=O)OC`, the inhibition is reported as 99.4% (active).
`CC(=O)NC1=NC(=O)/C(=C/c2cn(C(C)=O)nc2-c2ccccc2)S1` was tested, and the inhibition was 100% (active).
In the case of `CN(C)CCCN(C(=O)CCc1ccccc1)c1nc2ccc(Cl)cc2s1`, the inhibition is reported as 75.6% (active).
